# PMC7862700, “An all-to-all approach to the identification of sequence-specific readers for epigenetic DNA modifications on cytosine”
# Columns and labels:
# Assay in all cases: DAPPL (digital affinity profiling via proximity ligation, sequencing); 10 mM Tris-HCl pH 7.5, 50 mM NaCl, 1 mM DTT, 4% glycerol, room temperature, 30 min; GST-TFs on glutathione beads, 16-mer random dsDNA library, 0.1% formaldehyde crosslink after washing; high values mean tight binding
# Settings in all cases: protein: recombinant; tags: N-terminal GST; dsDNA, one strand shown
# FLI1 = biological target: T1, FLI1 (Homo sapiens, UniProt Q01543 1-452)
# T1 sequence: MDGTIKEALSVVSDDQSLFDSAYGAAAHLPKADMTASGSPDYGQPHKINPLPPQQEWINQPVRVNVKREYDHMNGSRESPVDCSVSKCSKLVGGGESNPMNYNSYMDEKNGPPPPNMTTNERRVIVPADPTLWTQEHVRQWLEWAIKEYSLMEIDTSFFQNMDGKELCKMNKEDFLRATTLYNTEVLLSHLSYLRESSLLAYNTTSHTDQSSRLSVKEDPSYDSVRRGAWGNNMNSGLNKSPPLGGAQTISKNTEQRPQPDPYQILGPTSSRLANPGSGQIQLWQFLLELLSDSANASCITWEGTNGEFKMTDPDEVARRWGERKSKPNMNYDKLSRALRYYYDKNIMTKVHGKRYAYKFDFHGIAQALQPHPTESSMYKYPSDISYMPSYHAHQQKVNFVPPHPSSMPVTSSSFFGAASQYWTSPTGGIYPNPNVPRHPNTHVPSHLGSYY
# In short: (§1)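 Human transcription factors carrying a GST fusion were produced in yeast, bound to glutathione beads, tagged with DNA barcodes and pooled together with a tag-only sample. Each pool was held with 200 nmole of a random double-stranded 16-mer DNA library in Tris/NaCl/DTT/glycerol buffer for 30 min at room temperature, then washed, crosslinked in 0.1% formaldehyde, proximity-ligated with BsaI/T4 ligase (1 h, 37 °C), PCR-amplified and sequenced on an Illumina NextSeq500. Binding signal is the read frequency of each hexamer for a given factor divided by its frequency in the tag-only sample.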
# ELK1 = biological target: T2, ELK1 (Homo sapiens, UniProt P19419 1-428)
# T2 sequence: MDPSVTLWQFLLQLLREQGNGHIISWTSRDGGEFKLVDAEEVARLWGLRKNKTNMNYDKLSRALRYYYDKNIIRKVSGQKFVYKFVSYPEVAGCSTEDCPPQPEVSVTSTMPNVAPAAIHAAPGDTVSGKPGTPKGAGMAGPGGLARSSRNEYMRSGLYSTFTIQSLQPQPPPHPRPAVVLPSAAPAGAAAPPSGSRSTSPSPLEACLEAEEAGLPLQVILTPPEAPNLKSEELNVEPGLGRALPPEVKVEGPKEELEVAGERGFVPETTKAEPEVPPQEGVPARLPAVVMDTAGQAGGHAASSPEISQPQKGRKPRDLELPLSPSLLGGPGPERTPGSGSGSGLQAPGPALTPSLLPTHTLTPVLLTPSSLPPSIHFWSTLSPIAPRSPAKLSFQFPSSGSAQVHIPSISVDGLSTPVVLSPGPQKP
# In short: as §1
# GABPA = biological target: T3, GABPA (Homo sapiens, UniProt Q06546 1-454)
# T3 sequence: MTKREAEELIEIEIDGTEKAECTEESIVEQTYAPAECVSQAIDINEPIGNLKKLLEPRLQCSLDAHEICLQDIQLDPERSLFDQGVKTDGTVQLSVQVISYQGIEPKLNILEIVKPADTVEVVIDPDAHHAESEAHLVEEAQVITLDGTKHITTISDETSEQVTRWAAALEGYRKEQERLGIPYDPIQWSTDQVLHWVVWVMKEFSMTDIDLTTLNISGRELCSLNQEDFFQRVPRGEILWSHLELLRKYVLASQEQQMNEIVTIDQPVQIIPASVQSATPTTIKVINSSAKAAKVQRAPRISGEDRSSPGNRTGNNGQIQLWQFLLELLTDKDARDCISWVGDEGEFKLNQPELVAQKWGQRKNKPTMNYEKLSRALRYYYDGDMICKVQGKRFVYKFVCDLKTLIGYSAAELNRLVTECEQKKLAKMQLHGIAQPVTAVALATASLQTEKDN
# In short: as §1
# ERG = biological target: T4, ERG (Homo sapiens, UniProt P11308 1-479)
# T4 sequence: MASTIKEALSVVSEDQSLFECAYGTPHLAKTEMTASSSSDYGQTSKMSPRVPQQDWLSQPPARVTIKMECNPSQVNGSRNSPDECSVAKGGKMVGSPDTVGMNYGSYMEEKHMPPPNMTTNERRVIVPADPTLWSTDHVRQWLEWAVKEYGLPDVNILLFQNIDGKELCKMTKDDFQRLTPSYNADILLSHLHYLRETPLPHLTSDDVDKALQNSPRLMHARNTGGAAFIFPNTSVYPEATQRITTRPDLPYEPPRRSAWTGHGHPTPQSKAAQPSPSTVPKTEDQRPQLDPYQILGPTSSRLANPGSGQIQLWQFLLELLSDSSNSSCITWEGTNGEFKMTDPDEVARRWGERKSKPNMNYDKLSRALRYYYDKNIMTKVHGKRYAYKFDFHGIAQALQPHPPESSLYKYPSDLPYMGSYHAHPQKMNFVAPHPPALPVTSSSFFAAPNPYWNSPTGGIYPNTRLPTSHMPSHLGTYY
# In short: as §1
# ELF1 = ELF1 (Homo sapiens, UniProt P32519 1-619)
# In short: as §1
# EHF = biological target: T5, EHF (Homo sapiens, UniProt Q9NZC4 1-300)
# T5 sequence: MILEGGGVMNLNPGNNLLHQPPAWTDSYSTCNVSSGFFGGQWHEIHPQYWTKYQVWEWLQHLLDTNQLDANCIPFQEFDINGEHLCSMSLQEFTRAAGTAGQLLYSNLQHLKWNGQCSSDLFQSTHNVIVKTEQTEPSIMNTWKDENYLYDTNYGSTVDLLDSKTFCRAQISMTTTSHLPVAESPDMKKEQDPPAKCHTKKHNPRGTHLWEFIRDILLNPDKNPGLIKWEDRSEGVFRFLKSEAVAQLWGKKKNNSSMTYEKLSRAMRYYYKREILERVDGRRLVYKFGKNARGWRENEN
# In short: as §1
# SPI1 = SPI1 (Homo sapiens, UniProt P17947 1-270)
# In short: as §1
# SPIB = SPIB (Homo sapiens, UniProt Q01892 1-262)
# In short: as §1
# ELK3 = biological target: T6, ELK3 (Homo sapiens, UniProt P41970 1-407)
# T6 sequence: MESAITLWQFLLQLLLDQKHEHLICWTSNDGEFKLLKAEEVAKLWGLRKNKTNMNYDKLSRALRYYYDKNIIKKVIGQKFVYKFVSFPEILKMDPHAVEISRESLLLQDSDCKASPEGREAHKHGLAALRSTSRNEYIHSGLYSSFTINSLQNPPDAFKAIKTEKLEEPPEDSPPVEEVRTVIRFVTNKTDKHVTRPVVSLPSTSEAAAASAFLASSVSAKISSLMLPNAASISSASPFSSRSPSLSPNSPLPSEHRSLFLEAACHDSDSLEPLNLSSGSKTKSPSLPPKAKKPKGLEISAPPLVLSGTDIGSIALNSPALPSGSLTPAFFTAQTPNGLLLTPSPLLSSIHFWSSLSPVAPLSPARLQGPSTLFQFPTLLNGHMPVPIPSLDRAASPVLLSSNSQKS
# In short: as §1
# ELF1, sequence (P32519 whole entry): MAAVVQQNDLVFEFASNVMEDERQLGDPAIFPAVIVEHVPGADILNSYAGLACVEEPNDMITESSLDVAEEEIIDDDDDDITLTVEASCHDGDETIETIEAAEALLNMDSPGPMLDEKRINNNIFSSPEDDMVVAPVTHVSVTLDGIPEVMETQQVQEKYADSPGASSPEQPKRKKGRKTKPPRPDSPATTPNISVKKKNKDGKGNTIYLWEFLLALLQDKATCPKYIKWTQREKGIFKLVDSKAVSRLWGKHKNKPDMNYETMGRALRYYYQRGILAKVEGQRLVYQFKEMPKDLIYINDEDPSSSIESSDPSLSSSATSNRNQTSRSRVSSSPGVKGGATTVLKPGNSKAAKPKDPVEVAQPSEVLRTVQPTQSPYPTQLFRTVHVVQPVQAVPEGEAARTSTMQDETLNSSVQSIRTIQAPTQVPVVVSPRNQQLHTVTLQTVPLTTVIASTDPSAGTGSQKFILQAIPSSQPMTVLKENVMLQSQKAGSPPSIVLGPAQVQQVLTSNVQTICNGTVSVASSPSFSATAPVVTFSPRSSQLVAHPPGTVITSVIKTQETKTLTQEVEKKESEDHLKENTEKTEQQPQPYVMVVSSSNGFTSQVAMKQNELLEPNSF
# SPIB, sequence (Q01892 whole entry): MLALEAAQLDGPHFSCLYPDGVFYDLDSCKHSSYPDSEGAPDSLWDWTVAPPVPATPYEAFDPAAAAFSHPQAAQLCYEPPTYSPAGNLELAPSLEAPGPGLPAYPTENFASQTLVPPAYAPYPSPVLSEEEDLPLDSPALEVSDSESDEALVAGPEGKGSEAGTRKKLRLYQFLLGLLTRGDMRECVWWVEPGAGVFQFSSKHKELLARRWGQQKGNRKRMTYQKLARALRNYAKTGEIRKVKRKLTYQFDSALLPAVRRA
Sequence,binding signal (FLI1),binding signal (ELK1),binding signal (GABPA),binding signal (ERG),binding signal (ELF1),binding signal (EHF),binding signal (SPI1),binding signal (SPIB),binding signal (ELK3)
GTATCT,"1.23 fold enrichment (6-mer frequency, TF over GST control)","1.19 fold enrichment (6-mer frequency, TF over GST control)","1.17 fold enrichment (6-mer frequency, TF over GST control)","1.14 fold enrichment (6-mer frequency, TF over GST control)","1.18 fold enrichment (6-mer frequency, TF over GST control)","1.09 fold enrichment (6-mer frequency, TF over GST control)","1.1 fold enrichment (6-mer frequency, TF over GST control)","1.25 fold enrichment (6-mer frequency, TF over GST control)","1.09 fold enrichment (6-mer frequency, TF over GST control)"
CCCCTC,"1.48 fold enrichment (6-mer frequency, TF over GST control)","1.29 fold enrichment (6-mer frequency, TF over GST control)","1.45 fold enrichment (6-mer frequency, TF over GST control)","1.28 fold enrichment (6-mer frequency, TF over GST control)","1.43 fold enrichment (6-mer frequency, TF over GST control)","1.31 fold enrichment (6-mer frequency, TF over GST control)","1.39 fold enrichment (6-mer frequency, TF over GST control)","1.55 fold enrichment (6-mer frequency, TF over GST control)","1.37 fold enrichment (6-mer frequency, TF over GST control)"
TATTGG,"1.12 fold enrichment (6-mer frequency, TF over GST control)","1.14 fold enrichment (6-mer frequency, TF over GST control)","1.22 fold enrichment (6-mer frequency, TF over GST control)","1.15 fold enrichment (6-mer frequency, TF over GST control)","1.22 fold enrichment (6-mer frequency, TF over GST control)","1.26 fold enrichment (6-mer frequency, TF over GST control)","1.06 fold enrichment (6-mer frequency, TF over GST control)","1.24 fold enrichment (6-mer frequency, TF over GST control)","1.07 fold enrichment (6-mer frequency, TF over GST control)"
TTGTTT,"1.46 fold enrichment (6-mer frequency, TF over GST control)","1.45 fold enrichment (6-mer frequency, TF over GST control)","1.36 fold enrichment (6-mer frequency, TF over GST control)","1.6 fold enrichment (6-mer frequency, TF over GST control)","1.37 fold enrichment (6-mer frequency, TF over GST control)","1.51 fold enrichment (6-mer frequency, TF over GST control)","1.28 fold enrichment (6-mer frequency, TF over GST control)","1.52 fold enrichment (6-mer frequency, TF over GST control)","1.49 fold enrichment (6-mer frequency, TF over GST control)"
ACTTTT,"1.43 fold enrichment (6-mer frequency, TF over GST control)","1.32 fold enrichment (6-mer frequency, TF over GST control)","1.34 fold enrichment (6-mer frequency, TF over GST control)","1.21 fold enrichment (6-mer frequency, TF over GST control)","1.21 fold enrichment (6-mer frequency, TF over GST control)","1.21 fold enrichment (6-mer frequency, TF over GST control)","1.26 fold enrichment (6-mer frequency, TF over GST control)","1.34 fold enrichment (6-mer frequency, TF over GST control)","1.14 fold enrichment (6-mer frequency, TF over GST control)"
AATTTA,"1.17 fold enrichment (6-mer frequency, TF over GST control)","1.3 fold enrichment (6-mer frequency, TF over GST control)","1.24 fold enrichment (6-mer frequency, TF over GST control)","1.19 fold enrichment (6-mer frequency, TF over GST control)","1.24 fold enrichment (6-mer frequency, TF over GST control)","1.19 fold enrichment (6-mer frequency, TF over GST control)","1.2 fold enrichment (6-mer frequency, TF over GST control)","1.4 fold enrichment (6-mer frequency, TF over GST control)","1.16 fold enrichment (6-mer frequency, TF over GST control)"
CCAATA,"1.24 fold enrichment (6-mer frequency, TF over GST control)","1.17 fold enrichment (6-mer frequency, TF over GST control)","1.25 fold enrichment (6-mer frequency, TF over GST control)","1.26 fold enrichment (6-mer frequency, TF over GST control)","1.25 fold enrichment (6-mer frequency, TF over GST control)","1.25 fold enrichment (6-mer frequency, TF over GST control)","1.2 fold enrichment (6-mer frequency, TF over GST control)","1.24 fold enrichment (6-mer frequency, TF over GST control)","1.28 fold enrichment (6-mer frequency, TF over GST control)"
